# Experimental data reported in the supplement of paper PMC12297408.
# Counter-ions that a name gives are not always drawn. The campaign covered roughly 1,300 compounds. About 40 (3%) showed activity. The entries come from a sample that favours actives as a whole. Values without a mark were called inactive.
# System: Plasmodium falciparum NF54/iGP1_RE9H ulg8 stage V gametocytes
# Experiment: gametocyte viability (luciferase signal relative to DMSO control) (% of DMSO control); higher = less gametocytocidal activity, active = 50 or less
# Conditions: exposure time: 72 h
# Outline: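 Gametocyte viability is reported relative to the average of DMSO vehicle wells on the same plate. The assay used day-12 stage V NF54/iGP1_RE9Hulg8 gametocytes at ~2.5% gametocytemia and 3% hematocrit, in 0.5% Albumax II medium, added to 96-well plates of compounds spotted in nanolitre volumes for final 10 µM or 1 µM, one well each. After 72 h at 37 °C, 90 µl was mixed with 10 µl D-luciferin (30 mg/ml), and luminescence was recorded with an IVIS Lumina II.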
SMILES,gametocyte viability (concentration: 1 µM),gametocyte viability (concentration: 10 µM)
CCSc1ccc2c(c1)N(CCCN1CCN(C)CC1)c1ccccc1S2 [Thiethylperazine dimalate],83.3,32.4 (active)
Cc1ncc(C[n+]2csc(CCO)c2C)c(N)n1 [Thiamine hydrochloride],94,89.4
CN1CCCCC1CCN1c2ccccc2Sc2ccc([S+](C)[O-])cc21 (stereo unspecified) [Mesoridazine besylate],88.9,88.7
CN(N=O)C(=O)N[C@H]1C(O)O[C@H](CO)[C@@H](O)[C@@H]1O (mixture of isomers) [Streptozotocin],84.7,92.1
"Nc1c2c(nc3ccccc13)CCCC2O (racemic) [Hydroxytacrine maleate (R,S)]",101,93.6
CCCCNc1c(C(=O)OCC)c(C)nc2c1cnn2CC [Tracazolate hydrochloride],88.5,76.3
CC(C)NC[C@@H](O)COc1cccc2ccccc12 [(R)-Propranolol hydrochloride],93.4,89
CC(C)(S)[C@@H](N)C(=O)O [Penicillamine],92.4,93.1
CCN(CC)CCCC(C)Nc1ccnc2cc(Cl)ccc12 (stereo unspecified) [Chloroquine diphosphate],82.8,86.8
C[C@]12CC[C@@H]3c4ccc(O)cc4CC[C@H]3[C@@H]1CCC2=O [Estrone],99.2,96.4
CC(C)NC(=N)NC(=N)Nc1ccc(Cl)cc1 [Proguanil hydrochloride],100,106
O=C1c2cccc3c2[C@H](CCC3)CN1[C@@H]1CN2CCC1CC2 [Palonosetron hydrochloride],85.5,81.6
NC1CCN(c2nc3c(cc2F)c(=O)c(C(=O)O)cn3-c2ccc(F)cc2F)C1 (stereo unspecified) [Tosufloxacin hydrochloride],78.5,86.9
CCOC(=O)O[C@]1(C(=O)OCCl)CC[C@H]2[C@@H]3CCC4=CC(=O)C=C[C@]4(C)[C@H]3[C@@H](O)C[C@@]21C [Loteprednol etabonate],88.2,85
NC(=O)N/N=C/c1ccc([N+](=O)[O-])o1 [Nitrofural],90.1,89.1
Nc1c2ccccc2nc2ccccc12 [Aminacrine],85.8,81.4
CCCc1nc2c(C)cc(-c3nc4ccccc4n3C)cc2n1Cc1ccc(-c2ccccc2C(=O)O)cc1 [Telmisartan],80,88.2

SMILES,gametocyte viability (concentration: 1 µM),gametocyte viability (concentration: 10 µM)
COc1ccc(CN(CCN(C)C)c2ccccn2)cc1 [Pyrilamine maleate],90.9,100
"CCN(CC)CCOc1ccc(C(=C(Cl)c2ccccc2)c2ccccc2)cc1 [Clomiphene citrate (Z,E)]",82.4,95.2
C[C@@H](O[C@H]1OCCN(Cc2n[nH]c(=O)[nH]2)[C@H]1c1ccc(F)cc1)c1cc(C(F)(F)F)cc(C(F)(F)F)c1 [Aprepitant],87.7,75.4
O=C1[C@H]2CCCC[C@H]2C(=O)N1CCCCN1CCN(c2nsc3ccccc23)CC1 [Perospirone],64.7,39.7 (active)
CC1c2cccc(O)c2C(O)=C2C(=O)C3(O)C(O)=C(C(N)=O)C(=O)C(N(C)C)C3C(O)C21 (stereo unspecified) [Doxycycline hydrochloride],94.5,92.2
O=C1c2c(O)cccc2Cc2cccc(O)c21 [Anthralin],89.3,86.9
CN(C)CCc1c[nH]c2ccc(Cn3cncn3)cc12 [Rizatriptan benzoate],84.2,84
COc1ccc2[nH]cc(CCNC(C)=O)c2c1 [Melatonin],80.2,85.4
Cc1scc2c1N(C(=O)CN1CCN(C)CC1)c1ccccc1NC2=O [Telenzepine dihydrochloride],97.8,96.3
CN1C(=O)OC(C)(C)C1=O [Trimethadione],82.9,88.6
CCOC(=O)O[C@]1(C(=O)COC(=O)CC)CC[C@H]2[C@@H]3CCC4=CC(=O)C=C[C@]4(C)[C@H]3[C@@H](O)C[C@@]21C [Prednicarbate],91.7,90.6
O=C1CC[C@@H](C(=O)N2CSC[C@H]2C(=O)O)N1 [Pidotimod],83.8,81.2
CCCCCCC[N+](CC)(CC)CCCCc1ccc(Cl)cc1 [Clofilium tosylate],97.3,47.8 (active)
CN(C)[C@@H]1C(=O)C(C(=O)NCNCCCC[C@H](N)C(=O)O)=C(O)[C@@]2(O)C(=O)C3=C(O)c4c(O)cccc4[C@@](C)(O)[C@H]3C[C@@H]12 [Lymecycline],88.7,84.6
CCOC(=O)C1=C(C)NC(C)=C(C(=O)OCC)C1c1ccccc1/C=C/C(=O)OC(C)(C)C [Lacidipine],97.1,96.5
CC1=C(/C=C/C(C)=C/C=C/C(C)=C/C(=O)O)C(C)(C)CCC1 [Retinoic acid],82.1,64
